SENP8 block-1: human SENP8 protease inhibitors, primary screen, biochemical, fluorescence, Nedd8 protein substrate, uHTS | inhibition, % at 20 µM | 0.64% of 360,000 active | recombinant SENP8 | Sentrin-specific protease 8 (Homo sapiens), Q96LD8; in the data active = inhibition mostly above about 40%, no sharp cut-off; inactive = mostly below about 27%
SENP8 block-2: SENP8 protease inhibitors, primary screen, biochemical, luminescence. 1.2% of 330,000 active. purified SENP8, Z-RLRGG-aminoluciferin cleavage. inhibition, % at 10 µM. Sentrin-specific protease 8 (Homo sapiens), Q96LD8. AID 2540, 2010; in the data active = inhibition above about 50%
PPC-1+TRAIL kill: compounds killing PPC-1 cancer cells with TRAIL present, primary screen, TRAIL potentiator project, ATPLite luminescence, uHTS; 0.41% of 220,000 active; AID 1443, 2008; cell killing (% activity), % at 4 µM or 5 µM; PPC-1 cells + TRAIL, ATPLite viability luminescence;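 active = cell killing above 50% in the first pass at 4 µM, then a duplicate retest at 5 µM averaging 50% or more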
SENP7 block: SENP7 protease inhibitors, primary screen, biochemical, luminescence, uHTS | recombinant SENP7, Z-RLRGG-aminoluciferin luminescence, 40 min | 1.5% of 330,000 active | inhibition, % at 5 µM | Sentrin-specific protease 7 (Homo sapiens), Q9BQF6;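 active = inhibition above about 50% at the single test dose, limit read from the data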
Target sequence (Q9BQF6 706-1050 limits assumed): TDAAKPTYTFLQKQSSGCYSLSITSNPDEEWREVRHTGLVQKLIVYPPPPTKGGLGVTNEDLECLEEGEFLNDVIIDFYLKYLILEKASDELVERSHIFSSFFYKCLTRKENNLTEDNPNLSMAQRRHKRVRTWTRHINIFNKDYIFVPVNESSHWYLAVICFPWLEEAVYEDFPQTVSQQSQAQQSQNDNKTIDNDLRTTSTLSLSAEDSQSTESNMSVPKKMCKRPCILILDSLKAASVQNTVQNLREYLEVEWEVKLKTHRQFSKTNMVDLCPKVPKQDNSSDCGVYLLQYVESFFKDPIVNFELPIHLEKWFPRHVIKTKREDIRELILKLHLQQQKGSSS
C8 TRAIL sens: viability loss with TRAIL in NB7+C8 cells, primary screen, TRAIL sensitizer project, cell-based, ATPlite luminescence; inhibition (viability loss, TRAIL sensitization), % at 10 µM; 1% of 360,000 active; AID 624354, 2012;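 active = compounds causing at least 50% loss of cell viability in the single-dose screen, relative to plate controls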
SENP6 inh: SENP6 protease inhibitors, primary screen, biochemical, luminescence, uHTS | inhibition, % at 10 µM | 1.8% of 330,000 active | AID 2599, 2010 | Recombinant SENP6 catalytic domain, aminoluciferin luminescence;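 active = inhibition above about 50% at the single tested dose, limit read from the data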
Numbers stand for hits. This is a sample that favours compounds with a hit; in the whole collection about 3% have one here.

For CCOc1ccc(-n2c(-c3cccs3)nc3ccccc3c2=O)cc1 the results were SENP8 block-1 inactive, SENP8 block-2 inactive, PPC-1+TRAIL kill inactive, SENP7 block inactive, C8 TRAIL sens inactive and SENP6 inh inactive.
Screening CSc1ccc(C(=O)C2CCCN(CCCn3cccn3)C2)cc1 (centres undefined) returned SENP8 block-1 inactive, SENP8 block-2 inactive, PPC-1+TRAIL kill inactive, SENP7 block inactive, C8 TRAIL sens inactive and SENP6 inh inactive.
`CCOC(=O)[C@]12Cc3cc(C)ccc3[C@H]1N(C(C)C)C(=O)c1ccccc12` gave SENP8 block-1 inactive and C8 TRAIL sens 82.8.
O=C1OCc2cc(N=Nc3c(O)[nH]c(=O)[nH]c3=O)ccc21 was read as SENP8 block-1 inactive, SENP8 block-2 inactive, PPC-1+TRAIL kill inactive, SENP7 block inactive, C8 TRAIL sens inactive and SENP6 inh inactive.
Screening Clc1ccccc1CN1CCN(c2cccc3[nH]ccc23)CC1 returned SENP8 block-1 inactive, SENP8 block-2 inactive, PPC-1+TRAIL kill inactive, SENP7 block inactive, C8 TRAIL sens inactive and SENP6 inh inactive.
`CC(=O)N1N=C(c2cccnc2)OC1c1ccccc1Cl` (centres undefined) gave SENP8 block-1 inactive, SENP8 block-2 inactive, PPC-1+TRAIL kill inactive, SENP7 block inactive, C8 TRAIL sens inactive and SENP6 inh inactive.
Screening CCNCC(O)c1cccc(O)c1 (centres undefined) returned SENP8 block-1 inactive, SENP8 block-2 inactive, SENP7 block inactive, C8 TRAIL sens inactive and SENP6 inh inactive.
`CC1C(c2ccccc2)OC(=O)N1C` (centres undefined) gave SENP8 block-1 inactive and C8 TRAIL sens inactive.
For CN1CC2=CC(O)CC3Oc4c(O)ccc(c4[C@]23C)C1 (some centres undefined) the results were SENP8 block-1 inactive, SENP8 block-2 inactive, SENP7 block inactive, C8 TRAIL sens inactive and SENP6 inh inactive.
For COC1C(C)OC(OC2CC(C)(O)Cc3cc4c(c(O)c32)C(=O)c2c(O)cc3c(c2C4=O)OC2OC3(C)C(O)C(N(C)C)C2O)C(OC)C1(C)OC (centres undefined) the results were SENP8 block-1 41.0 and C8 TRAIL sens inactive.
`COC(=O)[C@@H]1N=C(c2ccc(OC)cc2)O[C@]12C(=O)N(Cc1ccc(OC)cc1)c1ccccc12` gave SENP8 block-1 inactive and C8 TRAIL sens inactive.
Screening O=C1NC(=O)C(Cc2ccccc2)(Cc2ccccc2)C(=O)N1Cc1ccccc1 returned SENP8 block-1 inactive and C8 TRAIL sens inactive.
`C[C@@H]1O[C@@H](O[C@@H]2C=C3CCC4C(CC[C@]5(C)[C@@H](c6ccc(=O)oc6)CC[C@]45O)[C@@]3(C)CC2)[C@H](O)[C@H](O)[C@H]1O` (some centres undefined) gave SENP8 block-1 inactive, SENP8 block-2 inactive, SENP7 block inactive, C8 TRAIL sens 74.8 and SENP6 inh inactive.
CCn1nc(-c2cccs2)nc2c(=O)n(C)c(=O)nc1-2 was read as SENP8 block-1 80.5, PPC-1+TRAIL kill inactive and C8 TRAIL sens 95.2.
CCCCC1(CCCC)C(=O)NC(=Nc2cccc(C)c2)NC1=O was read as SENP8 block-1 inactive, SENP8 block-2 inactive, PPC-1+TRAIL kill inactive, SENP7 block inactive, C8 TRAIL sens inactive and SENP6 inh inactive.
`c1cc2c(cc1NC1=NCCO1)CCCC2` gave SENP8 block-1 inactive and C8 TRAIL sens inactive.
NC(=O)CN1CCCC1=O was read as SENP8 block-1 inactive, SENP8 block-2 inactive, PPC-1+TRAIL kill inactive, SENP7 block inactive, C8 TRAIL sens inactive and SENP6 inh inactive.
Screening CCOc1ccc(-c2cc(C(=O)N3CCC4(CC3)OCCO4)c3ccccc3n2)cc1 returned SENP8 block-1 inactive and C8 TRAIL sens 70.6.
For COc1ccc(CN2C(=O)NC(=O)/C(=C/c3ccc([N+](=O)[O-])s3)C2=O)cc1 the results were SENP8 block-1 42.9, SENP8 block-2 inactive, PPC-1+TRAIL kill inactive, SENP7 block inactive, C8 TRAIL sens inactive and SENP6 inh inactive.
